Laboratory results from the supplement of paper PMC12494721.
Where a name gives a salt, the structure may show the parent alone.

Legend:
Conditions in all cases: incubation time: 27 h, anaerobic, 37 °C;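 for the amine columns active = adjusted P below 0.05 in both replicates with a change the same way and a mean fold change under 0.8 or over 1.25; inactive = the rest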
[1] = tested on: Clostridium sporogenes DSM 1664; assay: growth (OD595) fold change vs plate DMSO controls (fold change (ratio)); higher = more growth
In short: (§1)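 The reported measure is growth: the fold change against the median of DMSO controls on the plate. Absorbance at 595 nm from anaerobic 96-well mGAM cultures grown for 27 h at 37 °C was blank-subtracted, corrected for background with 20 µM compound solutions in water, and converted to OD with a calibration factor of 5. Fold changes above 1.5 appear as NA, and values are the mean of 2 biological replicates.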

Escherichia coli IAI1 [2] = assay: as above
In short: as §1

[3] = tested on: Klebsiella aerogenes DSM 30053; assay: as above
In short: as §1

[4] = tested on: Ruminococcus gnavus DSM 108212; assay: as above
In short: as §1

[5] = tested on: Klebsiella aerogenes DSM 30053; assay: fold change of Histamine concentration vs plate DMSO controls (fold change (ratio)); higher = more amine produced, active = hit call of the paper (significant change in both replicates, either direction)
In short: (§2)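 Amines were quantified by LC–triple-quadrupole MS in dynamic MRM mode against external calibration curves, with drift correction within each batch. The samples were whole anaerobic mGAM cultures of four gut bacterial strains, grown for 27 h at 37 °C in 80 µL wells and extracted with cold acetonitrile/methanol with 0.1% formic acid, then centrifuged. Values are reported as fold change over DMSO controls on the same plate. The mean of 2 biological replicates is given.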

[6] = tested on: Clostridium sporogenes DSM 1664; assay: fold change of Tryptamine concentration vs plate DMSO controls (fold change (ratio)); higher = more amine produced, active = hit call of the paper (significant change in both replicates, either direction)
In short: as §2

[7] = tested on: Ruminococcus gnavus DSM 108212; assay: as above
In short: as §2

Escherichia coli IAI1 [8] = assay: fold change of Putrescine concentration vs plate DMSO controls (fold change (ratio)); higher = more amine produced, active = hit call of the paper (significant change in both replicates, either direction)
In short: as §2

[9] = tested on: Klebsiella aerogenes DSM 30053; assay: as above
In short: as §2

Escherichia coli IAI1 [10] = assay: fold change of Cadaverine concentration vs plate DMSO controls (fold change (ratio)); higher = more amine produced, active = hit call of the paper (significant change in both replicates, either direction)
In short: as §2

[11] = tested on: Klebsiella aerogenes DSM 30053; assay: as above
In short: as §2

[12] = tested on: Ruminococcus gnavus DSM 108212; assay: fold change of 2-Phenylethylamine concentration vs plate DMSO controls (fold change (ratio)); higher = more amine produced, active = hit call of the paper (significant change in both replicates, either direction)
In short: as §2

Compound	growth [1]	growth (Escherichia coli IAI1 [2])	growth [3]	growth [4]	fold change of Histamine concentration [5]	fold change of Tryptamine concentration [6]	fold change of Tryptamine concentration [7]	fold change of Putrescine concentration (Escherichia coli IAI1 [8])	fold change of Putrescine concentration [9]	fold change of Cadaverine concentration (Escherichia coli IAI1 [10])	fold change of Cadaverine concentration [11]	fold change of 2-Phenylethylamine concentration [12]
C[C@@H](CN1CC(=O)NC(=O)C1)N1CC(=O)NC(=O)C1 [Dexrazoxane hydrochloride] (20 µM)	1.26	1.01	1.05	0.949	1.01 (inactive)	0.997 (inactive)	1.03 (inactive)	0.979 (inactive)	1.02 (inactive)	0.988 (inactive)	1.01 (inactive)	1.02 (inactive)
C[C@H]1[C@@H](O)O[C@@H]2O[C@@]3(C)CC[C@H]4[C@H](C)CC[C@@H]1[C@@]24OO3 [Artenimol] (20 µM)	1.03	1.03	0.982	1.04	1.01 (inactive)	0.991 (inactive)	1.01 (inactive)	1.02 (inactive)	1.01 (inactive)	1.02 (inactive)	1.01 (inactive)	0.965 (inactive)
CC(C)NCC(O)COc1ccc(COCCOC(C)C)cc1 (stereo not drawn) [Bisoprolol hemifumarate] (20 µM)	1.1	0.975	0.97	0.79	0.965 (inactive)	1.2 (inactive)	1.09 (inactive)	1 (inactive)	0.846 (inactive)	0.99 (inactive)	1.13 (inactive)	1.09 (inactive)
COc1cc2nc(N3CCN(C(=O)C4COc5ccccc5O4)CC3)nc(N)c2cc1OC (stereo not drawn) [Doxazosin mesylate] (20 µM)	0.926	0.974	0.995	1.13	1.01 (inactive)	1.1 (inactive)	0.943 (inactive)	1.02 (inactive)	1 (inactive)	0.983 (inactive)	0.991 (inactive)	0.932 (inactive)
COc1ccc(-c2cc(=O)c3c(O)cc(O[C@@H]4O[C@H](CO[C@@H]5O[C@@H](C)[C@H](O)[C@@H](O)[C@H]5O)[C@@H](O)[C@H](O)[C@H]4O)cc3o2)cc1O [Diosmin] (20 µM)	1.12	0.976	1.01	1.1	0.924 (inactive)	0.985 (inactive)	0.97 (inactive)	0.961 (inactive)	0.992 (inactive)	0.971 (inactive)	1.02 (inactive)	1 (inactive)
CN[C@H]1CC[C@@H](c2ccc(Cl)c(Cl)c2)c2ccccc21 [Sertraline] (20 µM)	1.13	1.01	1.02	0.975	0.995 (inactive)	1.01 (inactive)	0.902 (inactive)	1.03 (inactive)	1 (inactive)	1.1 (inactive)	0.996 (inactive)	1.02 (inactive)
CC(=O)O[C@@]12CO[C@@H]1C[C@H](O)[C@@]1(C)C(=O)[C@H](O)C3=C(C)[C@@H](OC(=O)[C@H](O)[C@@H](NC(=O)OC(C)(C)C)c4ccccc4)C[C@@](O)([C@@H](OC(=O)c4ccccc4)[C@H]21)C3(C)C [Docetaxel] (20 µM)	0.864	1	1.03	1.05	1.05 (inactive)	0.991 (inactive)	1 (inactive)	1.02 (inactive)	1.01 (inactive)	1.02 (inactive)	0.998 (inactive)	0.956 (inactive)
CC(C)COC(=O)OCN1C(=O)CN(CCN2CC(=O)N(COC(=O)OCC(C)C)C(=O)C2)CC1=O [Sobuzoxane] (20 µM)	0.986	0.991	1.03	1.09	1 (inactive)	1.03 (inactive)	1.03 (inactive)	0.986 (inactive)	0.996 (inactive)	0.988 (inactive)	1 (inactive)	1.05 (inactive)
CO[C@@]1(NC(=O)C2SC(=C(C(N)=O)C(=O)O)S2)C(=O)N2C(C(=O)O)=C(CSc3nnnn3C)CS[C@@H]21 (stereo partly drawn) [Cefotetan] (20 µM)	0	0.0332	0.987	1.17	0.528 (active)	0.0152 (active)	1.08 (inactive)	0.606 (inactive)	0.978 (inactive)	2.18 (active)	1.1 (inactive)	1.1 (inactive)
NC(N)=Nc1nc(CSCCN/C=N/S(=O)(=O)c2ccc(Br)cc2)cs1 [Ebrotidine] (20 µM)	1.02	1.02	0.989	1.02	1.03 (inactive)	0.91 (inactive)	0.836 (inactive)	0.974 (inactive)	0.991 (inactive)	1.06 (inactive)	1.01 (inactive)	0.887 (inactive)
CCOC(=O)c1ccc(N)cc1 [Benzocaine] (20 µM)	1.09	1.03	1.08	1.02	0.954 (inactive)	1.1 (inactive)	1.06 (inactive)	0.92 (inactive)	0.969 (inactive)	1 (inactive)	1.01 (inactive)	1.1 (inactive)
CC(C)CN(C[C@@H](O)[C@H](Cc1ccccc1)NC(=O)O[C@H]1CCOC1)S(=O)(=O)c1ccc(N)cc1 [Amprenavir] (20 µM)	1.1	1.05	0.974	0.947	0.92 (inactive)	0.952 (inactive)	1.07 (inactive)	1.14 (inactive)	1.01 (inactive)	0.952 (inactive)	1.03 (inactive)	1.08 (inactive)
N[C@H](Cc1ccccc1)C(=O)O [D-phenylalanine] (20 µM)	1.13	1.02	0.991	0.917	0.946 (inactive)	1.1 (inactive)	0.973 (inactive)	1.06 (inactive)	1.02 (inactive)	0.961 (inactive)	1.01 (inactive)	0.968 (inactive)
CC1CS(=O)(=O)CCN1/N=C/c1ccc([N+](=O)[O-])o1 (stereo not drawn) [Nifurtimox] (20 µM)	1.13	1.03	0.924	1.04	0.593 (active)	0.895 (inactive)	0.971 (inactive)	0.949 (inactive)	0.949 (inactive)	0.974 (inactive)	0.998 (inactive)	1.03 (inactive)
CC(=O)N[C@@H](CCC(N)=O)C(=O)O [Acetyl-L-glutamine] (20 µM)	1.04	0.982	0.977	1.12	1.03 (inactive)	0.997 (inactive)	1.02 (inactive)	0.98 (inactive)	1 (inactive)	0.977 (inactive)	0.99 (inactive)	1.05 (inactive)
CCCCN(CCCC)CCC(O)c1cc2c(Cl)cc(Cl)cc2c2cc(C(F)(F)F)ccc12 (stereo not drawn) [Halofantrine hydrochloride] (20 µM)	1.1	1.23	1.03	1.16	0.895 (inactive)	1.01 (inactive)	0.756 (active)	1.17 (inactive)	0.964 (inactive)	0.955 (inactive)	1.01 (inactive)	0.92 (inactive)
CCCSc1ccc2[nH]c(NC(=O)OC)nc2c1 [Albendazole] (20 µM)	0.989	1.01	1.05	0.661	1.09 (inactive)	0.961 (inactive)	1.07 (inactive)	1.01 (inactive)	1.02 (inactive)	0.982 (inactive)	1.01 (inactive)	1.13 (inactive)
Nc1ccc2cc3ccc(N)cc3nc2c1 [Proflavine hemisulfate] (20 µM)	1.13	0.951	1	1.02	0.816 (inactive)	1 (inactive)	0.861 (inactive)	1.03 (inactive)	0.963 (inactive)	1.16 (inactive)	0.982 (inactive)	0.861 (inactive)
CN(C)CCOc1ccc(/C(=C(/CCCl)c2ccccc2)c2ccccc2)cc1 [Toremifene] (20 µM)	1.18	1.1	1.15	0.943	0.943 (inactive)	1.02 (inactive)	0.647 (active)	0.998 (inactive)	0.975 (inactive)	0.98 (inactive)	1.04 (inactive)	0.871 (inactive)
Cc1cc(-c2ccccc2)nnc1NCCN1CCOCC1 [Minaprine dihydrochloride] (20 µM)	1.21	0.985	0.972	1.16	0.939 (inactive)	1.01 (inactive)	0.991 (inactive)	0.963 (inactive)	0.998 (inactive)	1.01 (inactive)	1 (inactive)	0.955 (inactive)
O=C(O)c1cc(=O)[nH]c(=O)[nH]1 [Orotic acid] (20 µM)	1.11	0.979	1.01	1.22	0.955 (inactive)	1.01 (inactive)	0.967 (inactive)	0.995 (inactive)	1.01 (inactive)	1.03 (inactive)	0.993 (inactive)	0.948 (inactive)
CCCC(CCC)C(=O)O[C@H]1C[C@H]2CC[C@@H](C1)[N+]2(C)C [Anisotropine Methylbromide] (20 µM)	1.04	1.07	0.99	1.01	0.986 (inactive)	1.06 (inactive)	1.04 (inactive)	1.03 (inactive)	0.962 (inactive)	0.948 (inactive)	0.99 (inactive)	1.06 (inactive)
Cn1c(=O)cc(N2CCC[C@@H](N)C2)n(Cc2ccccc2C#N)c1=O [Alogliptin benzoate] (20 µM)	1.06	0.955	1.09	1.02	0.923 (inactive)	1.01 (inactive)	0.899 (inactive)	1.01 (inactive)	1.01 (inactive)	0.992 (inactive)	1.01 (inactive)	0.897 (inactive)
CC(C)c1cc2c(cc1S(=O)(=O)O)[C@@]1(C)CCC[C@@](C)(C(=O)O)[C@@H]1CC2 [Ecabet sodium] (20 µM)	1.16	1	1.01	0.982	0.974 (inactive)	0.972 (inactive)	1.01 (inactive)	0.955 (inactive)	1 (inactive)	1.01 (inactive)	0.991 (inactive)	0.995 (inactive)
